# From PubChem BioAssay AID1479 (National Center for Advancing Translational Sciences (NCATS), 2009)
# Out of some 280,000 compounds screened, about 820 (0.29%) were called active. About 1% were inconclusive and are not listed. The entries come from a sample that favours actives as a whole. A number with no mark means an inactive call. The call rests on the fitted dose curve; in most records, active means well fitted curve in either direction with a large enough effect; inconclusive means small, poorly fitted or top-dose-only effect; inactive means flat fitted curve, though single readings scatter.
# Assay: Total Fluorescence Counterscreen for Inhibitors of the Interaction of Thyroid Hormone Receptor and Steroid Receptor Coregulator 2
# Conditions: TRb/SRC2 Texas Red total fluorescence interference; series mostly up to 106 µM; fluorescence change, negative = quenching: at the top concentration
# How it was run: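 Human TRβ ligand-binding domain (0.6 uM) and Texas Red SRC2 peptide (20 nM) in Tris buffer with 1 uM T3 and 5% DMSO were incubated with pinned compound for 5 hr at ambient temperature. Total fluorescence was computed as S + 2P (555/632 nm).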
# On the % scale 0 is the no-effect control and ±100 the full control effect; potency means the concentration at half of the fitted maximal effect; tags describe the fitted curve by direction and shape or compound fluorescence and quenching.
SMILES,"fluorescence change, negative = quenching",Potency
CCN(c1ccc(Cl)cc1)S(=O)(=O)c1nnc(NC(=O)c2ccco2)s1,-8.1%,–
Cc1ccc(N)c(S(=O)(=O)O)c1,-6.26% [at 201 µM],–
COc1ccc2c(c1)C(SCC(=O)NCc1ccccc1)CC(C)(C)O2 (centres undefined),-2.94%,–
CCn1c(=O)cc(OCC(=O)Nc2cc(Cl)c(OC)cc2OC)c2ccccc21,-3.2%,–
O=C(Nc1ccc2c(c1)OCCO2)c1ccc(Cl)c(S(=O)(=O)N2CCCCC2)c1,0.377%,–
COc1cccc(CC2(CO)CCCN(CC3=Cc4cc(OC)ccc4OC3)C2)c1 (centres undefined),-6.57%,–
O=C(NCc1cccnc1)C(=O)NCC(c1cccnc1)N1CCN(c2ccccc2)CC1 (centres undefined),6.49%,–
COc1cccc(CNC(=O)Cc2csc3nc(-c4ccccc4)cn23)c1,-5.57%,–
Cc1c2cnn(-c3ccccc3)c(=O)c2c(C)n1C(C)C(=O)Nc1ccc(Br)cc1F (centres undefined),-3%,–
Clc1nc(Cl)c(Cl)c(Cl)c1Cl,-4.5% [at 201 µM],–
COc1ccc(CCN2C(=O)N(c3cccc(OC)c3)C(=O)C2CC(=O)Nc2ccccc2)cc1 (centres undefined),-1.82%,–
CCc1nnc2c3ccccc3nc(N3CCN(c4ccc(C)cc4C)CC3)n12,-3.56%,–
Cc1csc2nc(COC(=O)c3ccc(NC(=O)COc4ccccc4F)cc3)cc(=O)n12,-0.21%,–
CCOc1ccc2nc(C(=O)N3CCCC(C)C3)sc2c1 (centres undefined),1.97%,–
CCn1cc2nc(SCc3cccc(F)c3)n(CCc3ccccc3)c(=O)c2n1,-0.462%,–
c1ccc(CNc2ncnc3[nH]ncc23)cc1,-2.45%,–
OCCC(F)(F)C(F)(F)C(F)(F)C(F)(F)C(F)(F)C(F)(F)C(F)(F)C(F)(F)F,-3.95% [at 201 µM],–
CCc1c(C(=O)O)c(=O)cnn1-c1ccc(Cl)cc1,-12.7% [at 201 µM],–
CCOc1ccc2nc(N3CCCC(C(=O)Nc4cc(C)ccc4C)C3)sc2c1 (centres undefined),–,20 µM [quencher] (active)
CCc1ccccc1NC(=O)Cn1c(=O)n(-c2cccc(C)c2)c(=O)c2c1c1cc(OC)ccc1n2C,-1.44%,–
COc1ccc(S(=O)(=O)NCc2cccn2Cc2cccc(C)c2)cc1Cl,-1.88%,–
CCC(=O)Nc1cccc(C(=O)OCc2cc(=O)n3nc(CC)sc3n2)c1,-0.224%,–

SMILES,"fluorescence change, negative = quenching",Potency
CC(Sc1oc(-c2ccco2)nc1S(=O)(=O)c1ccc(Br)cc1)c1ccccc1 (centres undefined),1.02%,–
CCn1c2ccccc2c2cc(NC(=O)COc3ccc(C)cc3C)ccc21,-2.08%,–
Cc1ccc(S(=O)(=O)N2CCCc3cc(NS(=O)(=O)c4cc(C)ccc4C)ccc32)cc1,-1.28%,–
CCCSc1nc2sc3c(c2c(=O)n1-c1cccc(Br)c1)CC(C)(C)OC3,-1.43%,–
Cn1c(=O)c2c(ncn2CC(=O)Nc2cccc(C(F)(F)F)c2)n(C)c1=O,-1.15%,–
Cc1ccccc1-c1nc2scc(CCNC(=O)C(=O)Nc3ccc(F)cc3F)n2n1,-1.09%,–
CSc1ccccc1NC(=O)CCS(=O)(=O)c1nc(-c2cccs2)cc(C(F)(F)F)n1,-0.205%,–
O=C(Nc1ccc2nccnc2c1)c1ccco1,-2.35%,–
CCc1cccc(C)c1Nc1c(-c2ccc(N(C)C)cc2)nc2ncccn12,1.78%,–
CC(C)CC(=O)Nc1nnc(S(=O)(=O)N(C)c2ccc(Cl)cc2)s1,-12.2%,–
O=C(NCCCN1CCN(c2cccc(Cl)c2)CC1)c1nnc(Cc2ccc(F)cc2Cl)o1,-0.155%,–
CCOC(=O)c1ccc(NC(=O)c2csc3c2CCCCC3)cc1,0.898%,–
Cc1ccc(-n2nc(C)c3c(C)cc(=O)n(CC(=O)Nc4ccc(C(C)C)cc4)c32)cc1,3.88%,–
CCC(Sc1nnc(-c2ccc(OC)cc2)c(-c2ccc(OC)cc2)n1)C(=O)NC1CCCCC1 (centres undefined),-0.831%,–
COCCOC(=O)c1sc(=S)n(CCOC)c1N,–,50.1 µM [fluorescent] (active)
COc1ccccc1NC(=O)c1cc(S(=O)(=O)NCCc2ccccc2)ccc1F,-1.18%,–
CC(C)CC(=O)NCC(c1ccc2c(c1)OCO2)N1CCN(c2ccc(F)cc2)CC1 (centres undefined),-0.0801%,–
CCc1ccccc1NC(=O)CSc1nc(C)c(C(=O)Nc2ccccc2)c(-c2ccc(Cl)cc2)c1C#N,1.72%,–
CCCn1c2ccccc2c2cnn(CC(=O)N(C)c3ccccc3CC)c(=O)c21,-7.64%,–
CCOC(=O)c1scc(-c2ccc(C)cc2)c1S(=O)(=O)Nc1cc(C)ccc1C,-5.89%,–
COc1cc(OC)c(-n2cc(-c3ccc(Cl)cc3)[nH]c2=O)cc1Cl,–,126 µM [quencher] (active)
Cc1cccc(Cc2c(C)nc3nc(SCc4ccccc4Cl)nn3c2C)c1,-1.22%,–

SMILES,"fluorescence change, negative = quenching",Potency
CC(NC(=O)c1cc2c(=O)n3ccccc3nc2n(C(C)C)c1=N)c1ccccc1 (centres undefined),-1.91%,–
COC(=O)c1ccc(CSc2nncn2N)cc1,-0.734%,–
CCc1cnc2c(c1SCC(=O)N1CCC(C)CC1)c(=O)n(C)c(=O)n2C,0.547%,–
CC(C)(C)OC(=O)N1CCC(c2c(C(=O)Nc3ccc4c(c3)OCO4)cnn2-c2ccccc2)CC1,-6.82%,–
CCOc1cc(NC(=S)NCCCOC)c(OCC)cc1NC(=O)c1ccco1,–,7940 µM [quencher] (active)
COc1ccccc1CNC(=O)Cn1nc(C)c2nn(-c3ccc(Cl)cc3)c(C)c2c1=O,-3.71%,–
COc1cc(NC(=O)c2cc(C3CC3)nc3c2c(C)nn3-c2ccccc2)cc(OC)c1,-0.897%,–
O=S(=O)(c1ccc(C2CCCCC2)cc1)N1CCN(c2ccc(Cl)c(Cl)c2)CC1,1.08%,–
COC(=O)c1sc(=S)n(-c2ccccc2)c1N,-0.443%,–
CCOCCCNC(=O)c1c(NC(=O)c2nc(SC)ncc2Cl)sc2c1CCCC2,8.52%,–
Cc1ccccc1C(=O)Nc1nnc(S(=O)(=O)N(C)c2ccc(Cl)cc2)s1,–,31.6 µM [quencher] (active)
CN(Cc1ccccc1)C(=O)CCS(=O)(=O)c1cc(Br)cc2c1N(C(=O)C1CC1)CC2,-2.08%,–
COC(=O)c1ccc(CSc2nncn2C)cc1,0.728%,–
CC1(C)C(=O)N(Br)C(=O)N1Br,0.683% [at 201 µM],–
Cc1ccc(/C=N/NC(=S)Nc2cccc(S(=O)(=O)N(C)C)c2)o1,-2.71%,–
Cc1cc(C)c(N)c(Cl)c1,-1.53% [at 201 µM],–
CCOC(=O)c1ccc(NC(=O)CCS(=O)(=O)c2ccc(C)cc2)cc1,-1.98%,–
Cc1[nH]c2ccccc2c1C(c1ccccc1)c1cccs1 (centres undefined),-25.5%,–
CCCC/C=C/CCCCO,-3.09% [at 201 µM],–
COc1ccc(OC)c(CN2C(=O)CCC2(C)C(=O)NC2CCCCCC2)c1 (centres undefined),-0.653%,–
